Screens (PubChem BioAssay)
SARS PLpro yeast: blocks SARS-CoV papain-like protease in a yeast assay; AID 485353; S. cerevisiae expressing SARS-CoV PLpro, growth rescue; 330,000 tested, 0.19% active; Potency, µM (doses to about 32.9 µM), usual class: activators; note: nearly all actives have a fitted effect of over 55% in size
Pf growth 48h: P. falciparum growth inhibition at 48 hours (one generation); P. falciparum luciferase growth in erythrocytes, 48 h; Potency, µM (top dose mostly 28.7 µM), hits mostly inhibitors; 310,000 tested, 5.9% active; AID 504832; active = well fitted inhibition curve with a large enough effect; inconclusive = small, poorly fitted or top-dose-only effect, or another doubt; inactive = no such curve, though single readings can be large or run the other way
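Read-out is firefly luciferase luminescence from an integrated reporter in P. falciparum, so falling signal marks reduced parasite growth. Infected erythrocytes were at 2% hematocrit and 0.1% parasitemia (final) in Albumax-supplemented RPMI 1640.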
CHX counter: counter-screen hit for Shiga toxin inhibitors, cycloheximide. cell reporter, cycloheximide protein synthesis inhibition counterscreen. max response, %. 300,000 tested, 12% active. AID 2314; in the data active = max response mostly above about 13%, no sharp cut-off; inactive = mostly below about 14%; note: read at 38.3 µM for the half of the compounds with a filed dose
Shiga toxin inh: inhibitors of Shiga toxin in Vero cells; Vero cells, Shiga toxin protein synthesis inhibition reporter; inhibition, % at 38.7 µM; 290,000 tested, 9.2% active; AID 2315; in the data active = inhibition mostly above about 28%, no sharp cut-off; inactive = mostly below about 43%
NS1 inh: blocks influenza NS1 protein function; Potency, µM (top dose mostly 46.1 µM); 270,000 tested, 0.4% active; note: actives are rising curves; nearly all actives have a fitted effect of over 50% in size
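Read-out: OD600 growth recovery of NS1-expressing budding yeast. Cells grown overnight at 30C in -URA glucose medium, washed, resuspended and diluted 1:100 in 2% galactose assay medium, pH 6.0. Same strain lacking NS1 served as positive control.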
Pf growth 96h: P. falciparum growth inhibition at 96 hour, primary screen for plastid delayed-death inhibitors; P. falciparum luciferase reporter growth, 96 h; Potency, µM (doses to about 28.7 µM), most hits filed as inhibitors; 320,000 tested, 6.9% active; active = well fitted inhibition curve with a large enough effect; inconclusive = small, poorly fitted or top-dose-only effect, or another doubt; inactive = no such curve, though single readings can be large or run the other way
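Two-generation exposure (96 h) targets delayed-death phenotype. Reporter parasites carrying integrated firefly luciferase, in red cells at 2% hematocrit and 0.05% parasitemia final, kept at 37 C, 5% CO2; luminescence loss indicates inhibition.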
Each line names hits and unclear results; the compound was inactive in the other large screens. Sampled rows, rich in hits. Any-hit rate of the full collection: about 21%. Unless noted, calls come from the whole dose curve.

O=C(c1cccc(S(=O)(=O)N2CCN(c3ccccc3)CC2)c1)N1CCN(c2ccccc2O)CC1	Pf growth 48h 10.4µM, Pf growth 96h inconclusive (no result: CHX counter, Shiga toxin inh, NS1 inh)
S=C(NCCc1ccccc1)NCC(c1ccco1)N1CCCCC1 (configuration not stated)	Pf growth 48h inconclusive, CHX counter 14.9, Pf growth 96h 2.62µM
Cc1ccc(CC(=O)N2CCN(C(=O)C3CCCO3)CC2)cc1 (configuration not stated)	none
[O-]/C(=C(\C(=S)Nc1cccc2ccccc12)[n+]1ccccc1)c1cccs1	CHX counter 19, Pf growth 96h inconclusive
O=c1c2c3c(sc2nc(NCCO)n1-c1ccccc1)CCCC3	none
COC(=O)/C=C1\NC(=O)C(C)S1 (configuration not stated)	none
CN(C)S(=O)(=O)c1ccc(SCC(=O)Nc2ccc3c(c2)OCCO3)nc1	none (no result: CHX counter, Shiga toxin inh, NS1 inh)
c1ccc(-c2nn[nH]n2)nc1	none
CCOC(=O)c1sc(NCC2CCCO2)nc1C (configuration not stated)	CHX counter active, Pf growth 96h inconclusive
CCOc1ccc(OCc2cccc(C(=O)N3CCOCC3)c2)cc1	CHX counter 101, Shiga toxin inh 127
O=C(c1ccc(Cl)c(S(=O)(=O)N2CCOCC2)c1)N(Cc1ccco1)Cc1cccs1	Pf growth 48h inconclusive, Pf growth 96h 2.6µM (no result: CHX counter, Shiga toxin inh, NS1 inh)
COC(=O)c1ccc(NC(=O)CSc2ccccn2)cc1	CHX counter 58, Shiga toxin inh 36 (no result: Pf growth 48h)
CCn1c(-c2cc(-c3cc(C)ccc3C)nc3ccccc23)n[nH]c1=S	Pf growth 48h inconclusive, Pf growth 96h 2.6µM
CCOC(=O)/C(=C/c1ccc(OC(=O)c2ccccc2)cc1)C(C)=O	Shiga toxin inh 38.8
CC(=O)NC(C(=O)N1CCC(c2nc3ccccc3s2)CC1)C(C)C (configuration not stated)	none
CC(Sc1ncccn1)C(=O)Nc1ccc2c(c1)OCO2 (configuration not stated)	none (no result: Pf growth 48h, CHX counter, Shiga toxin inh, NS1 inh, Pf growth 96h)
C=CCCC(=O)N1CCCC(C(=O)c2cccc(OC)c2)C1 (configuration not stated)	CHX counter 21, Pf growth 96h inconclusive
COC(=O)c1ccc(OCC(=O)c2ccccc2)cc1	CHX counter 46, Shiga toxin inh 67 (no result: Pf growth 48h)
C=CCn1c(=N)n(CC(O)COc2ccccc2OC)c2ccccc21 (configuration not stated)	Pf growth 96h inconclusive (no result: Pf growth 48h)
CCCCn1c(NCCN(C)C)nc2c1c(=O)[nH]c(=O)n2C	Pf growth 96h 4.65µM
O=C(Oc1ccc(-n2cnnn2)cc1)c1ccccc1	none
CC[n+]1c(/C=C/c2cc([N+](=O)[O-])ccc2O)ccc2ccccc21	Pf growth 48h inconclusive
O=C(CC1CCCC1)Nc1nc2ccccc2[nH]1	CHX counter 28
CCN(c1ccccc1)S(=O)(=O)c1ccc(Cl)c(NC(=O)CN2C(=O)NC3(CCCC3)C2=O)c1	Pf growth 48h inconclusive
O=C(CSC1=Nc2ccccc2C2=NC(CC(=O)NCc3ccco3)C(=O)N12)NCC1CCCO1 (configuration not stated)	Pf growth 48h inconclusive, Pf growth 96h inconclusive
O=C(COC(=O)c1cc(S(=O)(=O)N2CCCCC2)ccc1N1CCOCC1)c1ccc(Cl)cc1	Pf growth 48h 12µM, Pf growth 96h 13µM (no result: CHX counter, Shiga toxin inh, NS1 inh)
CCn1c(SCC(=O)N2CCCCC2C)nc2ccsc2c1=O (configuration not stated)	none
COc1ccc(SCC(=O)Nc2ccc(N3CCN(C)CC3)c(F)c2)cc1	Pf growth 48h inconclusive
Cc1cccc(NC(=S)NC2CCSc3ccccc32)c1 (configuration not stated)	Pf growth 48h 11.7µM, Pf growth 96h inconclusive
CC(=O)Nc1cccc(NC(=O)C(=O)NCC(c2ccco2)N2CCc3ccccc3C2)c1 (configuration not stated)	Pf growth 48h 12µM, Pf growth 96h inconclusive (no result: CHX counter, Shiga toxin inh, NS1 inh)
O=C(CCOc1ccccc1)Nc1ccc(Cl)c(S(=O)(=O)N2CCOCC2)c1	Pf growth 48h inconclusive, Pf growth 96h inconclusive (no result: CHX counter, Shiga toxin inh, NS1 inh)
Cc1cc(C)c(OCC(=O)Nc2ccccc2N2CCOCC2)c(C)c1	Pf growth 48h 12µM
CC1CCN(c2ccc(C(=O)NCc3cccs3)cn2)CC1	Pf growth 48h inconclusive, CHX counter 52, Pf growth 96h inconclusive
CCN(CC)CCCNC(=O)c1cn(CC)c2cc(N3CCN(C(=O)c4ccco4)CC3)c(F)cc2c1=O	Pf growth 48h 7.38µM, Pf growth 96h inconclusive
O=C(CSc1ccc(F)cc1)Nc1nnc(-c2ccco2)o1	Pf growth 96h inconclusive (no result: CHX counter, Shiga toxin inh, NS1 inh)
CN1C(=O)C(=O)/C(=C(/O)c2ccc(Br)cc2)C1c1ccc(F)cc1 (configuration not stated)	none
CCOC(=O)C1CCN(C(=O)C(=O)Nc2ccc3nc4n(c(=O)c3c2)CCCCC4)CC1	Pf growth 48h inconclusive, Pf growth 96h inconclusive
COc1ccc(CNn2c(-c3cccc(C)c3)nc3ccccc3c2=O)cc1OC	Pf growth 96h 12µM (no result: Pf growth 48h)
CC(=O)Nc1ccc(NC(=O)[C@@H]2CCCN2S(=O)(=O)c2ccc3c(c2)OCCO3)cc1	none (no result: NS1 inh)
CC(C)n1nnnc1SCC(=O)N1N=C(c2cccs2)CC1c1cccs1 (configuration not stated)	none (no result: CHX counter, Shiga toxin inh, NS1 inh)
CCOc1ccc(S(=O)(=O)N2CCN(C(=O)c3ccc(C)c(S(=O)(=O)N4CCOCC4)c3)CC2)cc1	none (no result: Pf growth 48h, CHX counter, Shiga toxin inh, NS1 inh, Pf growth 96h)
COC(=O)CN1C(=O)[C@H]2[C@@H](c3ccc(C)o3)N3C(=O)CN(CC4CC4)C(=O)[C@@]3(C)[C@H]2C1=O	none
O=C(CSc1ccccc1)Nc1ccc(C(=O)Nc2ccc(O)cc2)cc1	none (no result: NS1 inh)
Cc1ccc(S(=O)(=O)Nc2ccnc(-c3cccnc3)n2)cc1	none
Cc1ccc(/C=N\NC(=O)Cn2c(C)nc3ccccc32)o1	Pf growth 96h inconclusive
C[C@@H]1C[C@H]2[C@H]3C[C@@H](F)C4=CC(=O)C=C[C@]4(C)[C@@]3(Cl)[C@@H](O)C[C@@]2(C)[C@@H]1C(=O)COC(=O)C(C)(C)C	Pf growth 48h 4.8µM, Pf growth 96h 4.8µM (no result: SARS PLpro yeast, CHX counter, Shiga toxin inh, NS1 inh)
CC(C)(C)NC(=O)C1CCN(S(=O)(=O)c2ccc(Br)cc2)CC1	Pf growth 48h 9.3µM
O=C(O)C(Cc1c[nH]c2ccccc12)N1Cc2ccccc2C1=O (configuration not stated)	CHX counter 27.9, Shiga toxin inh 41.6
COc1cc(NC(=O)c2ccc3nsnc3c2)cc(OC)c1OC	none
O=C(Nc1nc2ccc(F)cc2s1)C1=NN(c2ccccc2)C(=O)CC1	CHX counter 35, Shiga toxin inh 67
Cc1ccc(S(=O)(=O)Nc2ccccc2CNc2ncc(Br)cc2Br)cc1	Pf growth 48h inconclusive, Pf growth 96h inconclusive
CCCCCOc1ccc(NC(=O)CSc2cccc3cccnc23)cc1	Pf growth 48h 10µM, Pf growth 96h 5.2µM
COc1ccc(NC(=O)COc2coc(CN3CCc4ccccc43)cc2=O)cc1	none (no result: CHX counter, Shiga toxin inh, NS1 inh)
CNC(=S)N(CCc1c(C)[nH]c2ccc(OC)cc12)Cc1ccco1	Pf growth 48h inconclusive, Pf growth 96h inconclusive
